In PubChem BioAssay AID1159580 (chemical genetic matrix, 2015):
Values joined by “and” are separate entries in the source; they are usually repeats but may differ in a detail not shown here. Equal values may be shown once. About 2,000 (36%) of roughly 5,500 compounds were called active. Not shown: some 18% with an inconclusive outcome. Rule as the data show it: active = normalized growth mostly below about 0.91 (no sharp cut-off); inconclusive = no clear call, values can overlap the other calls; inactive = mostly above about 0.92. This is one part of the list.

Assay: chemical genetic growth profiling, strain panel (AID 1159580);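 also: tested at 20 µM; growth read once vehicle control cultures reached saturation at 30 °C; 1 = growth at the plate median or of vehicle wells; lower values mean less growth of the strain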
Details: S. cerevisiae deletion strains, growth OD

Measured: normalized growth

CCC1C(=O)OCC1Cc1cncn1C (stereo not given)
inactive: locus YAL013W, strain DEP1, stronger effect = lower value 1.01 and 0.986 | locus YAL021C, strain ccr4, stronger effect = lower value 1.01 | locus YAL026C, strain drs2, stronger effect = lower value 1.01 and 1.02 | locus YAL030W, strain snc1, stronger effect = lower value 1.03 and 1.01 | locus YAL040C, strain CLN3, stronger effect = lower value 1.04 and 1.02 | locus YBL061C, strain skt5, stronger effect = lower value 1.03 and 1.02 | locus YBR009C, strain hhf1, stronger effect = lower value 1.01 and 1 | locus YBR021W, strain FUR4, stronger effect = lower value 0.985 and 1 | locus YBR023C, strain chs3, stronger effect = lower value 1.03 and 1.02 | locus YBR171W, strain sec66, stronger effect = lower value 1.02 and 1.03 | locus YBR229C, strain ROT2, stronger effect = lower value 1.01 | locus YBR231C, strain swc5, stronger effect = lower value 1.02 and 1.01 | locus YBR279W, strain paf1, stronger effect = lower value 1.03 and 1.01 | locus YCL011C, strain gbp2, stronger effect = lower value 1.03 and 1.02 | locus YCL016C, strain dcc1, stronger effect = lower value 1.03 and 1.02 | locus YCL029C, strain bik1, stronger effect = lower value 1.03 and 0.998 | locus YCL061C, strain MRC1 (second series), stronger effect = lower value 1.01 and 0.993 | locus YCL061C, strain MRC1, stronger effect = lower value 1.01 | locus YCL069W, strain vba3, stronger effect = lower value 1.02 and 1.01 | locus YCR088W, strain abp1, stronger effect = lower value 1.02 and 1 | locus YDL005C, strain med2, stronger effect = lower value 1.01 and 1.03 | locus YDL035C, strain GPR1, stronger effect = lower value 1.01 | locus YDL040C, strain nat1, stronger effect = lower value 1.02 and 1.01 | locus YDL074C, strain BRE1, stronger effect = lower value 1.02 and 1.03 | locus YDL101C, strain DUN1, stronger effect = lower value 1.02 | locus YDL134C, strain PPH21, stronger effect = lower value 1.01 and 1.02 | locus YDL185W, strain tfp1, stronger effect = lower value 1.02 and 1 | locus YDL192W, strain arf1, stronger effect = lower value 1.02 and 1 | locus YDR001C, strain nth1, stronger effect = lower value 1.01 and 1 | locus YDR069C, strain doa4, stronger effect = lower value 1.01 and 1.02 | locus YDR101C, strain arx1, stronger effect = lower value 1.02 and 0.975 | locus YDR137W, strain rgp1, stronger effect = lower value 1.05 and 1.1 | locus YDR159W, strain sac3, stronger effect = lower value 1.01 and 1.02 | locus YDR162C, strain NBP2, stronger effect = lower value 1.01 and 1.05 | locus YDR195W, strain ref2 1 and 0.98 | locus YDR297W, strain sur2, stronger effect = lower value 1.02 | locus YDR318W, strain mcm21, stronger effect = lower value 1.03 and 0.997 | locus YDR334W, strain swr1, stronger effect = lower value 1.01 and 1.02 | locus YDR335W, strain msn5, stronger effect = lower value 1.02 | locus YDR363W, strain ESC2, stronger effect = lower value 1.03 and 1.01 | locus YDR388W, stronger effect = lower value 1.02 and 0.992 | locus YDR392W, strain spt3, stronger effect = lower value 0.976 and 0.974 | locus YDR502C, strain sam2, stronger effect = lower value 1.04 and 1.01 | locus YEL003W, strain gim4, stronger effect = lower value 1.01 and 1.02 | locus YEL037C, strain rad23, stronger effect = lower value 1.01 | locus YEL061C, strain CIN8 (second series), stronger effect = lower value 1.02 and 1.03 | locus YEL061C, strain CIN8, stronger effect = lower value 1.01 | locus YER002W, strain NOP16, stronger effect = lower value 1.02 and 0.975 | locus YER015W, strain faa2, stronger effect = lower value 1.02 and 1.01 | locus YER016W, strain bim1, stronger effect = lower value 1.01 | locus YER110C, stronger effect = lower value 1.02 and 0.99 | locus YER111C, strain swi4, stronger effect = lower value 1.02 | locus YER155C, strain BEM2 (second series), stronger effect = lower value 1.01 and 1.03 | locus YER155C, strain BEM2, stronger effect = lower value 0.99 and 1 | locus YER167W, strain BCK2, stronger effect = lower value 1.01 and 1.02 | locus YFR010W, strain ubp6, stronger effect = lower value 1.03 and 1 | locus YGL078C, strain dbp3, stronger effect = lower value 1.01 and 1 | locus YGL086W, strain mad1, stronger effect = lower value 1 and 0.996 | locus YGL167C, strain pmr1, stronger effect = lower value 1.03 | locus YGL173C, strain kem1, stronger effect = lower value 1.01 | locus YGL227W, strain vid30, stronger effect = lower value 1.02 | locus YGL240W, strain doc1, stronger effect = lower value 1.01 | locus YGL248W, strain PDE1, stronger effect = lower value 1.01 and 1.02 | locus YGL253W, strain hxk2, stronger effect = lower value 1.01 | locus YGR078C, strain PAC10, stronger effect = lower value 1.04 and 1 and 1.02 | locus YGR135W, strain pre9, stronger effect = lower value 1.01 | locus YGR229C, strain SMI1, stronger effect = lower value 1.02 and 1 and 0.999 | locus YGR252W, strain gcn5, stronger effect = lower value 0.969 and 0.983 | locus YHR013C, strain ard1, stronger effect = lower value 1.06 and 1.01 | locus YHR027C, strain rpn1, stronger effect = lower value 1.02 | locus YHR030C, strain SLT2, stronger effect = lower value 1.01 and 0.975 | locus YHR079C, strain IRE1 (second series), stronger effect = lower value 1.03 and 0.989 | locus YHR079C, strain IRE1, stronger effect = lower value 0.975 | locus YHR094C, strain hxt1, stronger effect = lower value 1.02 and 0.997 | locus YHR129C, strain ARP1, stronger effect = lower value 1.01 | locus YHR142W, strain chs7, stronger effect = lower value 1.03 and 1.01 | locus YHR200W, strain rpn10, stronger effect = lower value 1.01 and 0.999 | locus YIL066C, strain RNR3, stronger effect = lower value 1.02 and 1.01 | locus YIL073C, strain SPO22, stronger effect = lower value 1.06 and 1.02 | locus YIL125W, strain kgd1, stronger effect = lower value 0.997 and 1.01 | locus YIR030C, strain dcg1, stronger effect = lower value 1.02 and 0.993 | locus YJL092W, strain hpr5, stronger effect = lower value 1.01 | locus YJL095W, strain BCK1 (second series), stronger effect = lower value 1.02 | locus YJL095W, strain BCK1, stronger effect = lower value 1.03 and 0.988 and 1.01 | locus YJL115W, strain asf1, stronger effect = lower value 1.01 and 1.02 | locus YJL129C, strain trk1, stronger effect = lower value 1.04 and 1.03 | locus YJL134W, strain LCB3, stronger effect = lower value 1.01 | locus YJL154C, strain vps35, stronger effect = lower value 1.02 and 1.01 | locus YJL164C, strain tpk1, stronger effect = lower value 1.01 and 1.02 | locus YJL166W, strain qcr8, stronger effect = lower value 1.02 | locus YJL168C, strain set2, stronger effect = lower value 1.01 and 0.999 | locus YJL187C, strain SWE1 (second series), stronger effect = lower value 1.02 and 1.01 | locus YJL187C, strain SWE1, stronger effect = lower value 1.02 and 1.01 | locus YJR043C, strain POL32, stronger effect = lower value 1.02 and 1 | locus YJR066W, strain TOR1, stronger effect = lower value 0.971
